According to PubChem BioAssay (NCI):
About 79,000 compounds went through this panel and 15% of them were active in at least one assay; those are over-represented in the sample as a whole. Values without a mark were called inactive. Active and inactive are the calls of the source. Rule as the data show it: active = growth inhibition above about 70%; inactive = the rest. *1 amine or outer side, *2 acyl side, *3 side chain or, on linkers, in order; H or OH if unused. Where a SMILES comes first, the peptide text is derived from it. [ ]: non-standard residue; d: D form. X12 = NC(N)=NCC(O)CC(N[*:1])C(=O)[*:2]; Orn = NCCC[CH](N)C(=O)O

How the values were obtained:
[1] = NCI Yeast Anticancer Drug Screen. Data for the rad50 strain (AID 155);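 also: 0% = growth of vehicle-only cultures of the same strain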; conditions: S. cerevisiae rad50 strain growth inhibition; at 50.0 µM; hits give high values
Method in brief: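 Inhibition values express reduced yeast growth in compound-treated cultures relative to vehicle-treated controls.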

[2] = NCI Yeast Anticancer Drug Screen. Data for the mec2-1 strain (AID 157); conditions: S. cerevisiae mec2-1 strain, at 50.0 µM, hits give high values
Method in brief: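 Test agents were screened against the mec2-1 yeast strain, with defined DNA repair or cell cycle alteration. Growth was scored as inhibition against vehicle-only controls.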

[3] = NCI Yeast Anticancer Drug Screen. Data for the sgs1 mgt1 strain (AID 161);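 also: 0% = growth of cultures given vehicle only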; conditions: S. cerevisiae sgs1 mgt1 strain, at 50.0 µM, hits give high values
Method in brief: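 Genetically altered yeast, compound exposure, growth inhibition relative to vehicle.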

[4] = NCI Yeast Anticancer Drug Screen. Data for the cln2 rad14 strain (AID 165);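 also: 0% = growth equal to vehicle treated cultures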; conditions: S. cerevisiae cln2 rad14 strain, at 50.0 µM, hits give high values
Method in brief: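 Growth of compound-exposed yeast (cln2 rad14 genotype) measured and expressed as inhibition relative to vehicle.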

[5] = NCI Yeast Anticancer Drug Screen. Data for the bub3 strain (AID 167); conditions: S. cerevisiae bub3 mutant strain, at 50.0 µM, hits give high values
Method in brief: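 Steps: expose the mutant yeast strain to compound; grow alongside vehicle-treated cultures; measure growth; express inhibition against the vehicle cultures.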

[6] = NCI Yeast Anticancer Drug Screen. Data for the mlh1 rad18 strain (AID 175); conditions: S. cerevisiae mlh1 rad18 strain growth inhibition; at 50.0 µM; hits give high values
Method in brief: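 In this whole-cell yeast screen, a strain with altered DNA damage repair is challenged with compound, and its growth is measured against matched vehicle-treated controls.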

| SMILES | growth inhibition [1] | growth inhibition [2] | growth inhibition [3] | growth inhibition [4] | growth inhibition [5] | growth inhibition [6] |
| --- | --- | --- | --- | --- | --- | --- |
| Clc1cccc2nsnc12 | 12.9% | -12.1% | -3.15% | -49% | 5.15% | 6.1% |
| CNC(=O)c1ccccc1N | 1.75% | -6.95% | -11.7% | -84.2% | 1.05% | -17.2% |
| CC(O)C(NC(=O)C(CCCN)NC(=O)C(CC(O)CN=C(N)N)NC(=O)C(N)CCCN=C(N)N)C(=O)NC(CCCN)C(=O)NC(CC(O)CN=C(N)N)C(=O)NC(Cc1ccc(O)cc1)C(=O)O (stereo not given) (tested in a mixture with another compound) (H-R[X12][Orn]T[Orn][X12]Y-OH; configuration not given here) | 39.6% | -3.3% | 19.5% | 8.45% | 27.9% | 38.1% |
| O=C1/C(=C/c2ccc(O)c(O)c2)CC/C1=C\c1ccc(O)c(O)c1 | -18.9% | -23.9% | -21% | 10.9% | -16.1% | -22.6% |
| O=S(=O)(Nc1ccccc1Cl)c1ccc(F)cc1 | -5.85% | -16.1% | -6.6% | 4.7% | -24% | 20.9% |
| O=C(COc1ccc(Cl)cc1C(=O)O)NCc1ccc([N+](=O)[O-])cc1 | -9.45% | 8.1% | 20.8% | -10.9% | -9.85% | -24.6% |
| Cc1cccc(C)c1NC(=O)Oc1ccc(Cl)cc1Cc1ccccc1 | 98.5% (active) | 99.5% (active) | 99.6% (active) | 98.9% (active) | 99.3% (active) | 99.3% (active) |
| C[N+](C)(C)CC(=O)N/N=C(/C=C/c1ccccc1)CC1OC(=O)c2ccccc21 (stereo not given) | -9.65% | -11.4% | -3.5% | 16.2% | -7.5% | 3.9% |
| O=C(O)/C=C\Sc1ccccc1C(=O)O | 2.05% | -15.9% | -6.5% | -2.05% | -10.2% | 23.1% |
| CCOC(=O)c1nc2c(Cl)c3ncccc3cc2[nH]c1=O | 20.6% | 11.1% | 20.8% | -9.7% | 16.1% | 20.4% |
| CC(C)(CCN)[N+](=O)[O-] | -5.15% | 9.15% | 17.9% | -88.3% | 5.55% | -2.5% |
| COCc1cc(C(C)(C)C)cc(CNC2CCCCC2)c1O | 16% | 12.2% | 27.1% | 13.4% | 12.5% | 10.7% |
| CCCCC1OCCOC1C1COCCO1 (stereo not given) | -7.25% | -21.9% | -10.8% | -6% | 2.55% | 6.7% |
| CC1(C)N=C(N)N=C(N)N1c1cccc(CO)c1 | 0.5% | 9.5% | 1.15% | -2.45% | 15.2% | 28.2% |
| Cc1c(C(C)c2[nH]c3ccccc3c2C)[nH]c2ccccc12 | 8.1% | 0.45% | -11.6% | 4.45% | 17.4% | -13.6% |
| CC1=CC(=Nc2ccc(N(C)C)cc2)C(C)=CC1=O | -11.1% | -28.3% | -2.4% | -30.6% | 5.4% | -4.35% |
| O=C(O)c1ccc(F)cc1C(=O)O | 5.5% | 6% | 4.75% | 5.25% | 3.2% | 1.45% |
| COc1cc(C2NCCC(c3ccccc3)(c3ccccc3)N2)cc(OC)c1OC (stereo not given) | -30.9% | -4.65% | 5.25% | 4.55% | -7.6% | 5.5% |
| N[C@@H]1c2c(Br)sc(N3CCOCC3)c2C(=O)[C@@H]1O | 10.8% | -10.4% | 4.1% | -18.6% | 5.4% | -31.6% |
| CCN(CC)CC(C)(C)C(=O)/C=C/c1ccc(C)cc1 | 39.5% | 12.8% | 57.5% | 3.9% | -13.4% | 19.9% |

| SMILES | growth inhibition [1] | growth inhibition [2] | growth inhibition [3] | growth inhibition [4] | growth inhibition [5] | growth inhibition [6] |
| --- | --- | --- | --- | --- | --- | --- |
| O=c1oc2ccc(Cl)cc2n1CN1CCOCC1 | 1.9% | -26.9% | 1.95% | 12.8% | -34.2% | 5.55% |
| CCOC(=O)NN(C(=O)OCC)c1c(C)cc(C)c(N(NC(=O)OCC)C(=O)OCC)c1C | 1.7% | 7.25% | 12.4% | 23.9% | 16.4% | 22.6% |
| O=C(c1ccccc1Cl)c1ccc2ccccc2c1C(=O)O | 2.5% | -0.55% | -0.6% | 6% | -10% | 2.95% |
| CC1CCC23C1CC(CC(=O)C2(C)O)C3(C)C (stereo not given) | 4.75% | 6% | 5.2% | -49.4% | -21.1% | 5.05% |
| O=C(NC1CCCCC1)c1cccnc1 | -11.4% | -2.2% | -17.1% | -10.9% | -14.5% | -13.5% |
| CN(C(=O)c1ccco1)C(=S)N1CCN(c2ccccc2)CC1 | -17% | -1.95% | -0.7% | 10.2% | 13.8% | -13.3% |
| C=CCN(CC=C)CNC(C)=O | -9.7% | -14.7% | -8.4% | -17% | -7.55% | -10.8% |
| C(=N/n1nnc(-c2ccccc2)n1)/c1ccccc1 | -2.4% | -10.1% | -3% | -44.1% | -5.3% | -6.05% |
| CN1C(=O)c2ccccc2Cc2c(Cl)ncnc21 | -0.5% | 26.4% | 11.2% | -1.45% | 28.6% | 2.1% |
| CCN1CCCC(Nc2nc(Nc3cc(Cl)cc(Cl)c3)nc3ccc(Cl)cc23)C1 (stereo not given) | 97.3% (active) | 97.1% (active) | 97.5% (active) | 95.5% (active) | 96.8% (active) | 95.8% (active) |
| Nc1ccc(C(=O)O)c([N+](=O)[O-])c1 | 0.7% | -2.45% | -0.5% | -30.9% | -11.7% | -2.1% |
| Cc1cccc2sc(=S)[nH]c12 | 35% | 18.6% | 28.9% | 19.9% | 29.8% | 30.6% |
| C=CCN1/C(=C(\C#N)c2nc3ccccc3[nH]2)Sc2c1nc[nH]c2=O | -51.6% | -27.9% | -32% | -32% | -32.9% | -49.8% |
| O=C(CC(=O)n1nc(-c2ccccc2)c(N=Nc2ccc(Cl)cc2)c1-c1ccccc1)Nc1ccc(Cl)cc1 | -6.75% | -19.1% | -11.9% | -19.3% | -11.1% | -16.8% |
| Oc1ccccc1-c1nc2ccccc2s1 | -0.25% | -37% | 7.85% | -2.7% | 10.3% | -10.2% |
| C/C(=N\NS(=O)(=O)c1ccc(C)cc1)c1ccc[n+]([O-])n1 | 4.9% | -2.4% | 5.8% | 7.4% | 6.2% | -0.55% |
| COc1ccc(CN2C(=S)SC(c3ccc(Cl)cc3)N2c2ccc(OC)cc2)cc1 (stereo not given) | -25.1% | -19.6% | -9.2% | -37% | -1.35% | -19.8% |
| O=C1N=C(C=c2ccc(=Cc3[nH]c(=O)n(CN4CCCCC4)c3O)cc2)C(=O)N1CN1CCCCC1 | 1.2% | -6.2% | 3.65% | 26.4% | -10.3% | -7.1% |
| COc1ccc(C(=O)C(C)(c2nc3n(c2O)C(=N)N=N3)c2nc3n(c2O)C(=N)N=N3)cc1 (stereo not given) | -8.8% | 4.45% | 0.75% | -8.85% | 5.8% | -7.95% |
| O=c1[nH]cc(CS)c(=O)[nH]1 | 28.4% | 0.85% | -7.95% | 34% | 51% | 14.5% |
